Pf growth 48h = Primary qHTS for delayed death inhibitors of the malarial parasite plastid, 48 hour incubation | P. falciparum luciferase growth in erythrocytes, 48 h | Potency, µM (highest dose often 28.7 µM), without a hit: top-dose activity change, negative = inhibition, actives largely listed as inhibitors | actives 5.9% (n = 310,000) | AID 504832, 2011; further: potency means the concentration at half of the fitted maximal effect; on the % scale 0 is the no-effect control and ±100 the full control effect
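First compound was added to culture medium, then infected red cells at 0.1% parasitemia and 2% hematocrit (final). After incubation at 37 C under 5% CO2, luciferase detection reagent was dispensed and light output recorded.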
SARS PLpro yeast = qHTS of Yeast-based Assay for SARS-CoV PLP | S. cerevisiae expressing SARS-CoV PLpro, growth rescue | Potency, µM (series often up to 32.9 µM), without a hit: at the top dose activity, positive = growth rescue, actives largely listed as activators | actives 0.19% (n = 330,000); calls by dose curve; further: potency means the concentration at half of the fitted maximal effect; 0% is about no effect; nearly all actives have a fitted effect of over 55% in size
Cycloheximide cs = Cycloheximide Counterscreen for Small Molecule Inhibitors of Shiga Toxin | actives 12% (n = 300,000) | max response, % | cell reporter, cycloheximide protein synthesis inhibition counterscreen; in the data active means max response mostly above about 13%, no sharp cut-off; inactive means mostly below about 14%; further: read at 38.3 µM for the half of the compounds with a filed dose; 0% is about no effect
Pf growth 96h = Primary qHTS for delayed death inhibitors of the malarial parasite plastid, 96 hour incubation | P. falciparum luciferase reporter growth, 96 h | Potency, µM (series often up to 28.7 µM), without a hit: at the highest dose activity change, negative = inhibition, actives largely listed as inhibitors | actives 6.9% (n = 320,000); further: potency means the concentration at half of the fitted maximal effect; on the % scale 0 is the no-effect control and ±100 the full control effect
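P. falciparum expressing integrated firefly luciferase, in erythrocytes at 2% hematocrit, 0.05% parasitemia, incubated with compounds 96 h at 37 C, 5% CO2. Growth inhibition read as loss of luminescence; two-generation exposure targets delayed-death apicoplast inhibitors.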
Shiga toxin inh = A qHTS for Small Molecule Inhibitors of Shiga Toxin; Vero cells, Shiga toxin protein synthesis inhibition reporter; inhibition, % at 38.7 µM; actives 9.2% (n = 290,000); in the data active means inhibition mostly above about 28%, no sharp cut-off; inactive means mostly below about 43%; further: 0% is about no effect
NS1 inh = qHTS Assay for Inhibitors of Influenza NS1 Protein Function | Potency, µM (top dose mostly 46.1 µM), without a hit: at the top dose activity, positive = more growth | actives 0.4% (n = 270,000) | AID 2326, 2010; calls by dose curve; further: potency means the concentration at half of the fitted maximal effect; actives are rising curves; nearly all actives have a fitted effect of over 50% in size
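OD600 was taken as the measure of yeast growth restored by compound in an NS1-expressing S. cerevisiae strain. Cells had been washed out of glucose medium and diluted 1:100 into galactose -URA medium, pH 6.0.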
The depositor's hits bear a star; ? = inconclusive; . = no result given; + = active, no number; [ ] = another dose, or the depositor's remark. Hits are enriched below; roughly 21% of the tested compounds scored in any of these assays. Unless noted, the call rests on the fitted dose curve; in most records, active means well fitted inhibition curve with a large enough effect; inconclusive means small, poorly fitted or top-dose-only effect, or another doubt; inactive means no such curve, though single readings can be large or run the other way.

SMILES | Pf growth 48h | SARS PLpro yeast | Cycloheximide cs | Pf growth 96h | Shiga toxin inh | NS1 inh
O=[N+]([O-])c1ccc(CSc2ncnc3ccccc23)cc1 | 2% | -7% | 1 | -3% | -5 | .
CCN(CC)S(=O)(=O)c1ccc(NN)nc1 | -8% | -2% | 1 | ? | 5 | .
COC(=O)N1c2ccccc2CCc2ccccc21 | 7.4µM* | 1% | -2 | 36% | -5 | 2%
Cc1ccccc1C(=O)NC(CC(C)C)C(=O)N1CCN(c2ccccc2)CC1 (stereo not drawn) | ? | -2% | 1 | ? | -1 | -2%
COC(=O)c1cc2c(C)[nH]c(C)c2cc(C(=O)OC)c1=O | 16% | 6% | -2 | -1% | -6 | 14%
COc1cc(CN(C)c2ccc(S(=O)(=O)N3CCCC3)cn2)ccc1OC(F)F | 15µM* | 5% | . | ? | . | .
O=C(CSc1ccc(-c2cccs2)nn1)NCCc1ccccc1 | 8% | 2% | -4 | 2.9µM* | -15 | 5%
Cc1cc(N2CCN(C(=O)OC(C)(C)C)CC2)n2ncnc2n1 | 3% | 0% | -4 | . | -17 | -4%
O=C(COc1ccccc1Br)Nc1ccc2c(c1)OCCCO2 | 199% | -23% | 47* | 115% | 66* | -26%
Cc1cccc(NC(=S)NC2CC3CCCC(C2)N3Cc2ccccc2)c1C (stereo not drawn) | 5.9µM* | 0% | -3 | 1% | -9 | -2%
COc1ccccc1C(=O)Nc1ccccc1N1CCN(C(=O)c2ccc(Cl)cc2)CC1 | 8.3µM* | . | 1 | ? | -5 | 9%
COc1ccc(OCC(=O)N/N=C2\CCc3ccccc32)cc1 | . | 7% | 1 | -29% | 13 | ?
CCCN1CCC(=O)N([C@H](CSc2ccc(C)cc2)CC(C)C)CC1 | ? | 1% | 71* | -78% | 62* | -5%
O=C(OCC(=O)N1CCN(c2ccccc2)CC1)c1ccc(O)cc1O | ? | 1% | 0 | ? | 14 | 14%
CC1CC1C(=O)OCC(=O)Nc1cccc([N+](=O)[O-])c1 (stereo not drawn) | ? | 3% | 32* | 18% | 65* | 6%
COc1ccc(CNC(=O)CNC(=O)CNS(=O)(=O)c2ccc(C)c(C)c2)cc1 | 20% | 1% | -6 | 14% | 9 | 1%
Nc1ccn([C@H]2O[C@H](CO)[C@@H]3[O][Sn]([c]4ccccc4)([c]4ccccc4)[O][C@H]32)c(=O)n1 | . | . | . | . | . | -7%
C#CCCCCCCC#CCN(C)C | 9% | 29% | -4 | -14% | -5 | 10%
Nc1ccc(-c2nc3c(ccc4ccccc43)[nH]2)cc1 | ? | ? | 25* | 6% | 43* | -36%
CC1=C(C(=O)Nc2ccccc2)C2(CCCCC2)C(C#N)=C(S)N1 | . | 8% | -2 | 10µM* | -18 | 27%
CCOC(=O)C1CCCN(C(=O)CN2C(=O)NC(C)(c3ccc4ccccc4c3)C2=O)C1 (stereo not drawn) | 3% | -5% | . | 7% | . | .
O=C(NCCC1=CCCCC1)C(=O)NCC1OCCCN1S(=O)(=O)c1ccc(F)cc1 (stereo not drawn) | -12% | -2% | 11 | -22% | -2 | .
Cc1ccc(/C=C/c2nnc(-c3cccs3)o2)cc1 | 74% | 3% | 46* | 220% | 48* | -31%
CC(=O)Nc1ccccc1C(=O)C(=O)NCCc1ccccc1 | 63% | -1% | 4 | ? | 52 | .
CCCc1cc(=O)oc2cc(OCC(=O)N3CCc4ccccc43)ccc12 | 14% | 1% | -4 | ? | -21 | 10%
SMILES | Pf growth 48h | SARS PLpro yeast | Cycloheximide cs | Pf growth 96h | Shiga toxin inh | NS1 inh
COc1ccc(OC)c(CCNC(=O)C(=O)Nc2ccc3nc4n(c(=O)c3c2)CCCCC4)c1 | 4.1µM* | -2% | 6 | 4% | 28 | -4%
CC(=O)Nc1nc2ccccc2n1CCN(C)C | 199% | -2% | -2 | 1% | 3 | -2%
CCn1cc(C(=O)N[C@@H](CCSC)C(=O)NCCOC)c(=O)c2cc3c(cc21)OCO3 | ? | 0% | -2 | 12µM* | 2 | -1%
N#Cc1nc(-c2ccccc2)oc1NCc1ccco1 | 8% | -19% | 24* | 29% | + | -14%
O=[N+]([O-])C(/C=C(\Cl)[N+](=O)[O-])=C(N1CCCCC1)N1CCCCC1 | ? | -4% | 10 | 1.2µM* | 35 | .
FC(F)(F)c1cc(N2CCN(Cc3ccccc3)CC2)c2ccccc2n1 | ? | 2% | 2 | 9.3µM* | 9 | -3%
COc1ccc(/C=C/C(=O)NNC(=O)C(C)Oc2ccccc2F)cc1OC (stereo not drawn) | . | 1% | . | . | . | .
Cc1ccccc1C(=O)Nc1nnc(SC(C)C)s1 | 102% | 0% | 30* | 222% | 78 | .
COC(=O)C1=C(CSc2nccn2C)NC(=O)NC1c1cc(C)ccc1C (stereo not drawn) | . | 10% | -4 | -15% | -13 | -7%
COc1ccc(C2/C=C\CN(Cc3ccco3)CC(=O)N2Cc2ccc(F)cc2)cc1 (stereo not drawn) | ? | -2% | -3 | ? | 27 | 8%
Cc1ccc(C(=O)Nc2cc3[nH]c(=O)oc3cc2C)cc1 | 31% | -1% | 11 | ? | 24* | 4%
Cc1ccc(NC(=O)CN2C(=O)CCS(=O)(=O)c3ccccc32)cc1Cl | 9% | -7% | -3 | -13% | -8 | 9%
O=C(Nc1ccc(F)cc1)N1CCN(CCc2ccccc2)CC1 | ? | -2% | -1 | 28% | -11 | -1%
Cc1cc(C(=O)CSc2nc3ccccc3[nH]2)c(C)n1Cc1ccco1 | 57% | 1% | 84* | 0% | 78* | 3%
N/C(=N\OC(=O)c1ccccc1Cl)c1ccncc1 | -22% | -1% | 17* | 94% | 71* | 4%
CCc1ccc(-c2cc(C)no2)cc1S(=O)(=O)N1CCN(c2ccc(F)cc2)CC1 | 13µM* | 2% | -5 | ? | 7 | 13%
COc1ccc(NC(=O)C2Cc3cccc(OC)c3O/C2=N\O)cc1 (stereo not drawn) | -15% | 0% | -2 | 0% | 2 | 0%
COc1ccc(Cl)cc1NC(=O)CNCC(c1ccccc1)N(C)C (stereo not drawn) | -1% | -3% | -1 | -13% | 16 | 6%
O=C(c1nc2ccccn2c1CN1CCC(Cc2ccccc2)CC1)N1CCCC1 | 10µM* | 0% | -2 | -2% | -12 | 2%
COc1cc(/C=N/Nc2ccccn2)cc(OC)c1O | 26% | -1% | 25* | -15% | 63* | .
CC(OC(=O)c1ccc([N+](=O)[O-])o1)C(=O)Nc1nc(-c2ccc(F)c(F)c2)cs1 (stereo not drawn) | 46% | 1% | . | 2% | . | .
O=C(CCS(=O)(=O)c1ccccc1)NC12CC3CC(CC(C3)C1)C2 | . | -5% | 25* | 93% | 48 | -53%
O=C1c2ccccc2C(=O)N1CCc1c[nH]c2ccc(O)cc12 | 32% | 1% | 34* | 3.3µM* | 46 | 2%
